Screening data as filed in PubChem.
USP1 inh: Inhibitors of USP1/UAF1: Primary Screen; Potency, µM (top dose mostly 57.1 µM), for the others: at the highest dose activity change, negative = inhibition, actives largely listed as inhibitors; recombinant USP1/UAF1, Ub-Rhodamine cleavage fluorescence; actives 0.23% (n = 390,000); further: potency means the concentration at half of the fitted maximal effect; on the % scale 0 is the no-effect control and ±100 the full control effect; nearly all actives have a fitted effect of over 60% in size
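USP1/UAF1 complex (1 nM) preincubated 15 min at room temperature with compound, then Ub-Rho substrate (150 nM final) added. Kinetic fluorescence at 480/540 nm over 6 reads at 60 s intervals; 50 mM HEPES pH 7.8, 0.5 mM EDTA, 0.1 mg/ml BSA, 1 mM TCEP, 0.01% Tween-20.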
ATXN2 expr inh: Primary qHTS for Inhibitors of ATXN expression | HEK-293 ATXN2-luciferase reporter, luminescence, 24 h | Potency, µM (top dose mostly 57 µM), inactives show at the highest dose activity change, negative = inhibition, actives largely listed as inhibitors | actives 0.72% (n = 360,000); further: potency means the concentration at half of the fitted maximal effect; on the % scale 0 is the no-effect control and ±100 the full control effect; nearly all actives have a fitted effect of over 55% in size
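ATXN2-luciferase reporter cells (luciferase flanked by upstream and downstream ATXN2 gene portions) were treated 24 h at 37 °C with compounds at up to 57 uM. SteadyGlo luminescence gave expression; GF-AFC fluorescence gave viability.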
S2 tox: Viability Counterscreen for Primary qHTS for Inhibitors of ATXN expression; S2 cells (HEK-293 line with an ATXN2-luciferase reporter) viability, CellTiter-Fluor protease fluorescence, 24 h; Potency, µM (titrated, usually from 56.7 µM), usual class: cytotoxic; actives 0.49% (n = 400,000); further: potency means the concentration at half of the fitted maximal effect; nearly all actives have a fitted effect of over 40% in size
IL1B secr inh: qHTS for Inhibitors of Inflammasome Signaling: IL-1-beta AlphaLISA Primary Screen; THP-1 LPS/ATP IL-1B secretion, AlphaLISA, 16 h; stronger effect = lower value; activity change, % at 57.5 µM; actives 4.7% (n = 360,000); AID 743279, 2014; in the data active means activity change below about -50%; inconclusive means mostly about -30% to -49%; further: on the % scale 0 is the no-effect control and ±100 the full control effect
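Secreted IL-1B measured by AlphaLISA bead assay after 16 h compound exposure of THP-1 cells; compounds (final up to 57.5 uM) added 1 h before LPS (250 ng/mL) and ATP (1.25 mM) stimulation; lower signal means less secretion.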
USP2a block: qHTS Assay for Inhibitors of Ubiquitin-specific Protease USP2a Using CHOP2 as the Reporter | Ubiquitin carboxyl-terminal hydrolase 2 (Homo sapiens), O75604 | USP2 core, Ub-CHOP2 coupled fluorogenic reporter, 485/531 | Potency, µM (top dose mostly 38.3 µM), for the others: at the top dose activity change, negative = inhibition, hits mostly inhibitors | actives 0.01% (n = 330,000);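 further: potency means the concentration at half of the fitted maximal effect; plate controls were DMSO wells for no effect and full inhibition by NEM control for full effect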
Target sequence (O75604 whole entry, looked up): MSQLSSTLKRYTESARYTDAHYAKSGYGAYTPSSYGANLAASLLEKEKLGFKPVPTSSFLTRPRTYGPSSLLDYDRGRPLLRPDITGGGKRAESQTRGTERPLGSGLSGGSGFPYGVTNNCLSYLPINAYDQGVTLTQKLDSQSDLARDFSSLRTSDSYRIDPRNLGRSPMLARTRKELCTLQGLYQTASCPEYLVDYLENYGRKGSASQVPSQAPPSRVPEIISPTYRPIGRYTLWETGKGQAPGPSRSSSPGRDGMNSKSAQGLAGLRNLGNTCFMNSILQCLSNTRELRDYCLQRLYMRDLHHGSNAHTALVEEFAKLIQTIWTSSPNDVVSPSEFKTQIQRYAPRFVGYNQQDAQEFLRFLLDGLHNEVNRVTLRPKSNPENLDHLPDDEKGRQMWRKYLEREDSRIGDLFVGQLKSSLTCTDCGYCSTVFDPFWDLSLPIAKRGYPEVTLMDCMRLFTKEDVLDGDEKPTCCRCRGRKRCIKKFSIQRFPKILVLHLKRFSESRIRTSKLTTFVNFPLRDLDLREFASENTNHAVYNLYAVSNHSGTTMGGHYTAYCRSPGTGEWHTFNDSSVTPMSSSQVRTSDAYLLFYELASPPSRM
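USP2 core (10nM final) preincubated 30min RT with compound in 20mM Tris-HCl pH 8.0, 2mM CaCl2, 2mM beta-mercaptoethanol, 0.05% CHAPS; 25nM Ub-CHOP2 plus 25nM reporter substrate added, fluorescence (Ex485/Em531) read after 60min.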
The depositor's hits bear a star; i = inactive; ? = inconclusive; / = no result given; ! = not active in a repeat; [ ] = remark or other dose. Sampled rows, rich in hits. Any-hit rate of the full collection: about 4.8%. Unless noted, the call rests on the fitted dose curve; in most records, active means well fitted curve in the direction sought with a large enough effect; inconclusive means small, poorly fitted or top-dose-only effect, or another doubt; inactive means no such curve, though single readings can be large; an effect the other way counts as inactive or inconclusive.

SMILES	USP1 inh	ATXN2 expr inh	S2 tox	IL1B secr inh	USP2a block
O=C1[C@@H]2Cc3c([nH]c4ccccc34)CN2C(=O)CN1CCCO	-5%	3%	i	-2	-2%
CCOC(=O)COn1c(-n2nc(C)cc2C)nc2ccccc2c1=O	?	-18%	i	-21	0%
CCC(C)[C@H]1O[C@]2(C=C[C@@H]1C)C[C@@H]1C[C@@H](C/C=C(\C)[C@@H](O[C@H]3C[C@H](OC)[C@@H](O[C@H]4C[C@H](OC)[C@H](NC(C)=O)[C@H](C)O4)[C@H](C)O3)[C@@H](C)/C=C/C=C3\CO[C@@H]4[C@H](O)C(C)=C[C@@H](C(=O)O1)[C@]34O)O2 (stereo not given in full)	/	/	3.2µM*!	/	/
O=C(NCc1cn(-c2ccccc2)nc1-c1ccc(F)cc1)c1cccc([N+](=O)[O-])c1	-12%	6%[11.3 µM]	i	-75*	-2%
CCOC(=O)Nc1ccc(C(=O)/C=C/c2ccccc2)cc1	-17%	-29%	?	-88*	0%
COc1ccc(CN(C(=O)c2snc(C(N)=O)c2N)C(CC(C)C)C(=O)NC2CCCCC2)cc1 (stereo not given)	2%	-13%	i	-71*	-11%
O=C(NCCc1ccccn1)C1CC12CCN(C(=O)c1ccccc1Cl)CC2 (stereo not given)	/	/	i	/	/
CCOC(=O)[C@]12CCC=C1N(Cc1ccco1)C(=O)[C@H](CC(=O)NCCCOC)C2	/	2%	i	-13	/
O=C1OCCN1C(=O)[C@H]1[C@H](c2ccc([N+](=O)[O-])cc2)C(c2ccc(F)cc2)=NN1c1ccccc1	-23%	-6%	i	-51*	4%
CC(C)CNc1ncnc2c1ncn2[C@H]1CN(Cc2ccco2)C[C@@H](CO)O1	/	0%	i	19	/
CS(=O)(=O)Nc1cccc(C2=NN(C(=O)c3ccc(F)cc3)C(c3cccs3)C2)c1 (stereo not given)	-4%	/	?	-10	1%
CN=C(NC)NCc1ccccc1	/	/	i	/	/
COc1ccc(NC(=O)NC(C)C2CC3CCC2C3)cc1 (stereo not given)	8%	6%	i	-80*	2%
COc1ccccc1CNC(=O)CCCn1c(=O)c2cccn2c2ccccc21	-29%	/	/	/	/
O[C@@](CCN1CCCCC1)(c1ccccc1)C1CCCCC1	/	/	i	/	/
Nc1c(C(=O)NCCN2CCOCC2)c2nc3ccccc3nc2n1CCc1ccccc1F	-13%	?	/	-63*	-2%
Cc1cc(C(=O)N2CCC2(C)C(=O)NS(=O)(=O)c2cccc(OC(F)F)c2)nn1C (stereo not given)	/	-13%	i	23	/
CC(C)(C)N(Cc1ccc2c(c1)OCO2)C(=O)/C=C\S(=O)c1ccccc1 (stereo not given)	-8%	16µM*	?	-61*	/
Cc1cc(C(=O)Nc2cccc(-c3nc(CNC(=O)c4cc5ccccc5[nH]4)c(C)o3)c2)c(C)o1	/	/	i	/	/
Brc1ccc2ncnc(Nc3cccc4ccccc34)c2c1	-24%	-8%	?	-80*	1%
O=C(Nc1ccc(CN2CCOCC2)cc1)c1ccc(-c2cc(Cl)ccc2Cl)o1	-14%	?	?	-64*	1%
NCCCC(N)CC(=O)NCC1NC(=O)C(CO)NC(=O)C(N)CNC(=O)C(C2CCN=C(N)N2)NC(=O)C(=CNC(N)=O)NC1=O (stereo not given)	/	12%[0.709 µM]	i[0.575 µM]	/	/
CCOC(=O)NNc1ccc2nonc2c1[N+](=O)[O-]	25µM*	-33%	i	-77*	-3%
CCN(CC)c1ccc(C(=S)NC2CCCCC2)cc1	-15%	0%	i	-63*	1%
Cc1ccc2nc(-c3ccccc3C)c(CN(CC3CCCO3)C(=O)c3cccs3)cc2c1 (stereo not given)	/	/	i	/	/
CC(=O)NCCNC(=O)c1ccc(Cn2c(=O)[nH]c3ccsc3c2=O)cc1	-16%	4%	i	29	-3%
Clc1ccccc1-c1nnc2sc(-c3ccncc3)nn12	-17%	3%	i	-30	1%
CC(C)c1ccc(NC(=O)CCCc2nc(-c3ccc(Cl)cc3)no2)cc1	-5%	14%	i	/	/
O=C1/C(=C/c2ccccc2F)SC(=S)N1CCC(=O)N1CCCCC1CCO (stereo not given)	-27%	-16%	?	-99*	-9%
CCc1cc(/C(Cc2ccccn2)=N\Nc2ccccc2)c(O)cc1O	?	/	i	-76*	3%
